Assay outcomes from PubChem.
Mtb FBA inh = inhibits M. tuberculosis FBA enzyme; P9WQA3; purified M. tuberculosis FBA, fluorescence read-out; inhibition, % at 1 µM; actives 2.3% (n = 360,000); in the data active = inhibition above about 27%;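 note: 0% = vehicle and 100% = reference inhibitor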
Rv3671c protease = inhibits the M. tuberculosis serine protease Rv3671c; inhibition, % at 5.96 µM; actives 0.048% (n = 320,000); AID 2606; in the data active = inhibition above about 38%;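 note: extracellular domain of Rv3671c used as enzyme; 0% = enzyme with DMSO and 100% = no enzyme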
Target sequence (P9WHR9 whole entry, looked up, the tested form may be a part): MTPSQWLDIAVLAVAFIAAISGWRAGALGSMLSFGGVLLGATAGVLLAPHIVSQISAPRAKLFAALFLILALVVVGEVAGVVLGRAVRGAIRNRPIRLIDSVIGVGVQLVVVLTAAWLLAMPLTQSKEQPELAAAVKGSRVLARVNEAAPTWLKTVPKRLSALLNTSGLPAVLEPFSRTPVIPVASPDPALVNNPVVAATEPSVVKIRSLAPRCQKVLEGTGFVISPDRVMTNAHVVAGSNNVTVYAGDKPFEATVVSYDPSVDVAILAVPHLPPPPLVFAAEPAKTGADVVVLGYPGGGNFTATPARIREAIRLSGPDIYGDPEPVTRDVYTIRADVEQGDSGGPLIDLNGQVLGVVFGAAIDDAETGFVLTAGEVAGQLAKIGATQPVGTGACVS
UGM FP inh = Mtb UDP-galactopyranose mutase inhibition; purified UGM, fluorescence polarization probe displacement; actives 0.06% (n = 320,000); inhibition, % at 10 µM; P9WIQ1; in the data active = inhibition above about 10%, passing the limit was not always enough
SSB-PriA inh = blocks PriA binding to SSB C-terminal tail; actives 0.6% (n = 430,000); AlphaScreen SSBct-PriA binding, biotinylated peptide; AID 1272365; inhibition, % at 33 µM; in the data active = inhibition mostly above about 37%, no sharp cut-off; inactive = mostly below about 20%;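 note: plate controls were negative control peptide for no effect and reference peptide for full effect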
Mtb bLac sens = beta-lactam sensitization of Mtb H37Rv; actives 0.27% (n = 330,000); inhibition, % at 25 µM; AID 434955; M. tuberculosis H37Rv growth with meropenem, percent inhibition; call rule not given here;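 note: growth measured after seven days incubation then overnight dye step; 0% = bacteria only wells and 100% = bacteria with antibiotic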
GDH-TPI inh = counter-screen for M. tuberculosis FBA inhibitors: GDH-TPI coupled enzymes. GDH-TPI coupled enzyme counterscreen, NADH absorbance. actives 1.2% (n = 360,000). inhibition, % at 4.8 µM; in the data active = inhibition above about 30%;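 note: 0% = DMSO wells and 100% = wells lacking the enzyme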
* hit, by the source's call; i = inactive; ? = inconclusive; / = no result shown; + = active, no number; ! = not active in a repeat. Only some compounds are listed: those with a hit (about 3.2% of all), similar ones and a draw of the others.

SMILES | Mtb FBA inh | Rv3671c protease | UGM FP inh | SSB-PriA inh | Mtb bLac sens | GDH-TPI inh
COc1ccccc1C1CCN(C(=O)C2CCCCC2)CC1 | 0 | 6 | -2 | 41* | 9 | 5
Cc1nc(-c2cnn(-c3ccccc3)c2)c2cc(C)oc2n1 | 119* | -11 | 0 | -13 | 10 | 9
Cc1ccc2cc(-c3noc(C4CCCCC4)n3)c(=O)[nH]c2c1 | 1 | -2 | 3 | -3 | 7 | 3
CC(C)(C)c1ccccc1OC(=O)c1ccccc1 | / | / | / | -6 | / | /
O=C(c1ccc([N+](=O)[O-])o1)N1N=C(c2cccs2)CC1c1ccccc1O (centres undefined) | / | / | / | 38 | / | /
CCN1c2ccccc2-c2nc3ccccc3n2C1c1cccs1 (centres undefined) | + | 4 | 0 | -64 | ? | 7
O=C(CNS(=O)(=O)N1CCOCC1)NN=Cc1cccnc1 | / | / | / | -5 | / | /
O=C(NCC(c1ccco1)N1CCc2ccccc21)c1ccc2c(c1)OCO2 (centres undefined) | / | / | / | -10 | / | /
COc1cc(OC)c2cc(C(=O)N/N=C/c3cccc(OC)c3O)[nH]c2c1 | 6 | 35 | -2 | / | 0 | 43*
COc1ccc(/C=C/C(=O)O/N=C(\N)c2ccccn2)cc1OC | 4 | -5 | 0 | i | 69 | 45*
O=C1N=C(N2CCOCC2)S/C1=C\c1ccncc1 | -1 | 10 | -2 | -6 | -1 | 21
Cc1ccc(S(=O)(=O)c2c(N)n(CC3CCOC3)c3nc4ccccc4nc23)cc1 (centres undefined) | + | -4 | 0 | -9 | -6 | 22
CCCN1CCCc2cc(CCNC(=O)C(=O)Nc3ccc(C(C)C)cc3)ccc21 | / | / | / | 23 | / | /
COc1ccc(C(=O)NCC(c2ccc3c(c2)CCCN3C)N2CCOCC2)c(OC)c1 (centres undefined) | / | / | / | 4 | / | /
Cc1c(C(=O)N/N=C/c2ccc(N3CCOCC3)cc2)nc2ccccn12 | 1 | 3 | 0 | / | -4 | 31*
CCCCn1c(NC(=O)c2ccccc2Cl)c(C#N)c2nc3ccccc3nc21 | 26 | -213 | 1 | 36 | ? | 4
O=C(Nc1nc2ccccc2n1CCN1CCOCC1)c1ccc(Cn2cc([N+](=O)[O-])cn2)o1 | 3 | 1 | -1 | 3 | -9 | 48*
FC(F)(F)Oc1ccc(C2NCc3ccccc3-n3cccc32)cc1 (centres undefined) | -3 | -1 | 0 | 7 | -4 | -5
N/C(=N\N=C\c1ccco1)SC1CC(=O)N(c2ccc(C(=O)O)cc2)C1=O (centres undefined) | -7 | 3 | 4 | / | 4 | 45*
COc1ccc(CCn2c(=N)c(S(=O)(=O)c3ccccc3)cc3c(=O)n4ccccc4nc32)cc1 | 3 | -4 | -2 | -20 | -3 | -4
COc1ccc(C)c2sc(NC(=O)c3ccccc3NS(=O)(=O)c3ccc(C)cc3)nc12 | / | / | / | 0 | / | /
c1ccc(Nc2nnc(-c3cccc4ccccc34)o2)cc1 | 4 | 5 | -2 | 3 | 0 | 13
Cc1oc2c(CN3CCCCC3C)c(O)ccc2c(=O)c1-c1ccccc1 (centres undefined) | 174* | 5 | 4 | -1 | 2 | 11
COc1cccc(S(=O)(=O)Nc2ccc(C(=O)Nc3ccc(F)cc3)cc2)c1 | / | / | / | 1 | / | /
O=C(NCCCn1ccnc1)c1cc2ccccc2oc1=O | 7 | -6 | 0 | -8 | -2 | 12
SMILES | Mtb FBA inh | Rv3671c protease | UGM FP inh | SSB-PriA inh | Mtb bLac sens | GDH-TPI inh
COc1ccc(/C(O)=C(\C#N)c2nc3ccccc3n2C)cc1OC | -4 | -9 | -3 | / | -6 | 51*
CCc1ccc[n+](-c2[nH]c(=O)sc2C=NN=C([O-])c2ccncc2)c1 | / | / | / | -11 | / | /
O=C1NC(c2ccc3c(c2)OCO3)Nc2ccccc21 (centres undefined) | 20 | -2 | 0 | -21 | -5 | 8
CCCN(CCC)CC(O)Cn1c2ccccc2c2ccccc21 (centres undefined) | 0 | 2 | 0 | -7 | -1 | -1
CCN(CC)c1ccc(C(=O)N/N=C(\C)c2ccc(OC)c(OC)c2)cc1 | -2 | 7 | 2 | / | -1 | 32*
CCN1CCc2c(sc(N)c2C#N)C1 | 14 | -1 | 7 | -2 | -7 | 16
CCc1ccc(OCC2c3cc(OC)c(OC)cc3CCN2C(=O)c2cc3ccccc3oc2=O)cc1 (centres undefined) | / | / | / | 6 | / | /
COc1ccc(/C=C(\C#N)C(=O)N2CCOCC2)cc1Br | 2 | 2 | / | -1 | 2 | 37*
O=C(NCc1c(F)cccc1F)c1nnc2n(c1=O)CCN2c1ccc(F)cc1 | / | / | / | -19 | / | /
CCOCCCNC(=O)c1c(N)n(-c2ccc(S(N)(=O)=O)cc2)c2nc3ccccc3nc12 | 33* | -8 | -1 | 0 | 4 | 6
CCN1CCN(Cc2c(O)c(Cl)cc3c(C)cc(=O)oc23)CC1 | + | -3 | 7 | -6 | -4 | 8
Cn1cccc1/C=N/n1c(-c2ccccc2)n[nH]c1=S | -4 | 1 | 5 | / | -9 | 33*
N#Cc1nc(COc2ccc(Cl)cc2)oc1N1CCCCC1 | / | / | / | 95* | / | /
CCCCCn1c(=NC(=O)c2cccnc2)c(C#N)cc2c(=O)n3cccc(C)c3nc21 | 116* | 6 | 1 | -11 | -2 | 1
CNc1cnc(-c2ccccc2OC)cn1 | 125* | / | / | / | / | 19
N#Cc1nc(COc2ccccc2)oc1N1CCCCCC1 | -3 | -9 | 4 | 109*! | 4 | 1
O=C(O)c1cccc(-n2c(/C=C/c3ccccc3)nc3ccccc3c2=O)c1 | 1 | -15 | 2 | 7 | 6 | 32*
